Assay results: PubChem BioAssay AID1159580 (chemical genetic matrix, 2015)
In all, about 5,500 compounds went through this assay and about 2,000 (36%) were called active. Roughly 18% stayed inconclusive and do not appear here. Rule as the data show it: active = normalized growth mostly below about 0.91 (no sharp cut-off); inconclusive = no clear call, values can overlap the other calls; inactive = mostly above about 0.92. The list shows a part of the results.

Test: chemical genetic growth profiling, strain panel (AID 1159580);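 also: tested at 20 µM; growth read once vehicle control cultures reached saturation at 30 °C; 1 = growth at the plate median or of vehicle wells; lower values mean less growth of the strain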
Details: S. cerevisiae deletion strains, growth OD
[1] = locus YDL101C, strain DUN1, hits give low values
[2] = locus YHR030C, strain SLT2, hits give low values

Measured: normalized growth

O=C(CSc1nnnn1-c1ccccc1)c1ccccc1
active: locus YDR477W, strain SNF1, hits give low values 0.663 | locus YFR019W, strain FAB1, hits give low values 0.752 | locus YGR040W, strain KSS1, hits give low values 0.655 | locus YGR052W, strain FMP48, hits give low values 0.587 | locus YGR092W, strain DBF2, hits give low values 0.431 | [2] 0.397 | locus YHR079C, strain IRE1, hits give low values 0.437 | locus YJL095W, strain BCK1, hits give low values 0.415 | locus YJL157C, strain FAR1, hits give low values 0.664 | locus YJR066W, strain TOR1 (second series), hits give low values 0.182 | locus YKL048C, strain ELM1, hits give low values 0.799 | locus YKL067W, strain YNK1, hits give low values 0.662 | locus YKL101W, strain HSL1, hits give low values 0.641 | locus YKL203C, strain TOR2, hits give low values 0.573 | locus YLR113W, strain HOG1, hits give low values 0.618 | locus YLR133W, strain CKI1, hits give low values 0.6 | locus YML070W, strain DAK1, hits give low values 0.608 | locus YMR205C, strain PFK2 (second series), hits give low values 0.696 | locus YNL020C, strain ARK1, hits give low values 0.61 | locus YNL183C, strain NPR1, hits give low values 0.505 | locus YNL307C, strain MCK1 (second series), hits give low values 0.259 | locus YOL136C, strain PFK27, hits give low values 0.529 | locus YOR119C, strain RIO1, hits give low values 0.61 | locus YOR231W, strain MKK1, hits give low values 0.448 | locus YPL031C, strain PHO85, hits give low values 0.571 | locus YPL153C, strain RAD53, hits give low values 0.538 | locus YPL204W, strain HRR25, hits give low values 0.524 | locus YPL256C, strain CLN2, hits give low values 0.758
inactive: locus YAR019C, strain CDC15, hits give low values 0.96 | locus YBL105C, strain PKC1, hits give low values 0.958 | locus YBR135W, strain CKS1, hits give low values 0.958 | locus YBR136W, strain MEC1, hits give low values 0.955 | locus YBR160W, strain CDC28, hits give low values 0.957 | locus YDL017W, strain CDC7, hits give low values 0.962 | locus YDL028C, strain MPS1, hits give low values 0.949 | [1] 0.983 | locus YDL108W, strain KIN28, hits give low values 0.947 | locus YDL132W, strain cdc53, hits give low values 0.954 | locus YDL214C, strain PRR2, hits give low values 0.734 | locus YDR052C, strain DBF4, hits give low values 0.966 | locus YDR054C, strain cdc34, hits give low values 0.908 | locus YDR226W, strain ADK1, hits give low values 0.959 | locus YER123W, strain YCK3, hits give low values 0.677 | locus YER133W, strain GLC7, hits give low values 0.775 | locus YFL009W, strain cdc4, hits give low values 0.949 | locus YFL029C, strain CAK1, hits give low values 0.949 | locus YFR003C, strain YPI1, hits give low values 0.96 | locus YFR028C, strain CDC14, hits give low values 0.959 | locus YHR082C, strain KSP1, hits give low values 0.698 | locus YHR205W, strain SCH9, hits give low values 0.661 | locus YIL147C, strain SLN1, hits give low values 0.948 | locus YJL128C, strain PBS2, hits give low values 0.948 | locus YJR016C, strain ILV3, hits give low values 0.965 | locus YJR066W, strain TOR1, hits give low values 0.486 | locus YKL193C, strain SDS22, hits give low values 0.952 | locus YLR403W, strain SFP1, hits give low values 0.663 | locus YMR001C, strain CDC5, hits give low values 0.95 | locus YMR277W, strain FCP1, hits give low values 0.946 | locus YNL006W, strain LST8, hits give low values 0.951 | locus YNL161W, strain CBK1, hits give low values 0.965 | locus YNL207W, strain RIO2, hits give low values 0.93 | locus YNL222W, strain SSU72, hits give low values 0.968 | locus YOL078W, strain AVO1, hits give low values 0.941 | locus YOR061W, strain CKA2, hits give low values 0.708 | locus YOR329C, strain SCD5, hits give low values 0.959 | locus YPL209C, strain IPL1, hits give low values 0.964 | locus YPR025C, strain CCL1, hits give low values 0.961 | locus YPR106W, strain ISR1, hits give low values 0.972 | locus YPR111W, strain DBF20, hits give low values 0.964 | strain NNK1, hits give low values 0.973 | strain TSCII, hits give low values 0.948

CSc1nnnn1-c1c(C)cccc1C
inactive: locus YAL013W, strain DEP1, hits give low values 0.998 | locus YBR229C, strain ROT2, hits give low values 0.973 | locus YCL061C, strain MRC1, hits give low values 0.996 | [1] 1.02 | locus YDR150W, strain NUM1, hits give low values 1.02 | locus YEL061C, strain CIN8, hits give low values 0.972 | locus YGR078C, strain PAC10, hits give low values 0.982 | locus YGR229C, strain SMI1, hits give low values 0.966 | [2] 0.96 | locus YHR087W, strain rtc3, hits give low values 0.988 | locus YJL187C, strain SWE1, hits give low values 0.979 | locus YJR043C, strain POL32, hits give low values 0.982 | locus YJR075W, strain HOC1, hits give low values 0.998 | locus YKL190W, strain CNB1, hits give low values 0.962 | locus YLR039C, strain RIC1, hits give low values 0.969 | locus YLR058C, strain SHM2 (second series), hits give low values 0.972 | locus YLR085C, strain ARP6, hits give low values 0.999 | locus YLR262C, strain YPT6, hits give low values 0.936 | locus YML094W, strain GIM5, hits give low values 1.08 | locus YMR219W, strain ESC1, hits give low values 0.983 | locus YMR263W, strain SAP30, hits give low values 1 | locus YNL153C, strain GIM3, hits give low values 0.998 | locus YNL298W, strain CLA4 (second series), hits give low values 0.984 | locus YNL322C, strain KRE1, hits give low values 0.984 | locus YNR030W, strain Alg12, hits give low values 1 | locus YOL006C, strain TOP1, hits give low values 0.944 | locus YPL055C, strain LGE1, hits give low values 1.01 | locus YPL241C, strain CIN2, hits give low values 0.936 | locus YPR135W, strain CTF4, hits give low values 1.01
